# Inconclusive results are not listed. Entries that show only a call come without a potency. Values without a mark were called inactive. The source made the active and inactive calls. Calls come from the whole dose curve; as a rule, active = well fitted activation curve with a large enough effect in the repeat runs; inconclusive = weak or mixed curves; inactive = flat fitted curve, though single readings scatter.
# Test: A CellTox Green Cytotoxicity Assay to monitor cytotoxicity in HEK293 cells - 24 hour (AID 1224875); note: nearly all actives have a fitted effect of over 45% in size
# Settings: CellTox Green fluorescence; series mostly up to 76.8 µM
# Description: National Center for Advancing Translational Sciences [NCATS]
# NIH Chemical Genomics Center [NCGC]
# U.S. Environmental Protection Agency [EPA]
# National Institutes of Environmental Health Sciences [NIEHS]
# National Toxicology Program [NTP]
# Cell-based models are critical for drug discovery. Determining the natural cytotoxic effects resulting from test compounds is an essential research activity. A CellTox Green Cytotoxicity Assay to monitor cytotoxicity in real time of continues cell culture during 40 hours of the compound treatment was used to screen Tox21 10K library compounds in Hek293 cells. CellTox Green Cytotoxicity Assay is a nonlytic, homogeneous, biofluorescent method to measure cytotoxicity in cell culture after experimental manipulation. The assay system uses a proprietary asymmetric cyanine dye that is excluded from viable cells but preferentially stains the dead cell's DNA. […] Viable cells produce no appreciable increases in fluorescence. Therefore, the fluorescence signal produced by the binding interaction with dead cell DNA is proportional to cytotoxicity.
# The mixture of Hek293 cell suspension and reagents were dispensed at 600cells/6 ul/well in 1536-well tissue culture treated black solid bottom plates using a Multidrop dispenser. After the assay plates were incubated at a 37 C/5% CO2 incubator for 5 hours, 23 nL of compounds dissolved in DMSO, positive and negative controls was transferred to the assay plate by a pintool work station. The plates were incubated at 37 C for 40 hours. The fluorescence intensity were measured at 0h, 8h, 16h, 24h, 32h and 40h time points using ViewLux plate reader during compound treatment.
# Potency is the fitted concentration of half-maximal effect.
Structure (SMILES),Potency,activity change
OC(Cc1ccccc1Cl)(Cn1[nH]cnc1=S)C1(Cl)CC1 (stereo not given),inactive,
Clc1ccccc1-c1ccccc1Cl,35.2 µM (active),
Cc1ccc2nc3sc(=O)sc3nc2c1,,"-5.16% [at 15.8 µM, active compounds read high]"
Cc1nnc2n1-c1sc(CCc3ccc(CC(C)C)cc3)cc1C(c1ccccc1Cl)=NC2C (stereo not given),inactive,
Nc1ccc([N+](=O)[O-])cc1,49 µM (active),
ClC1=C(Cl)[C@]2(Cl)[C@@H]3[C@@H](Cl)[C@H]4O[C@H]4[C@@H]3C1(Cl)C2(Cl)Cl,54.9 µM (active),
O=S(=O)(C(Cl)(Cl)Cl)C(Cl)(Cl)Cl,21.9 µM (active),
COc1ccc(C(c2ccc(OC)cc2)C(Cl)(Cl)Cl)cc1,inactive,
Cc1ccc(N(SC(F)(Cl)Cl)S(=O)(=O)N(C)C)cc1,17.4 µM (active),
Oc1c(I)cc(I)cc1I,inactive,
O=C1C(I)=CC(=C(c2cc(I)c(O)c(I)c2)c2ccccc2C(=O)O)C=C1I,inactive,
CN1CSC(=S)N(C)C1,inactive,
OCC(c1ccc(Cl)cc1)c1ccc(Cl)cc1,24.5 µM (active),
N#Cc1cc([N+](=O)[O-])ccc1N,inactive,
O=[N+]([O-])c1c(Cl)c(Cl)cc(Cl)c1Cl,49 µM (active),
Cc1cc(C)c(C(=O)P(=O)(c2ccccc2)c2ccccc2)c(C)c1,inactive,
CC1COC(Cn2cncn2)(c2ccc(Oc3ccc(Cl)cc3)cc2Cl)O1 (stereo not given),inactive,
COc1cc(OC)c(OC)cc1C=O,inactive,
CNC(=O)Oc1cc(C)c(SC)c(C)c1,21.9 µM (active),
CCN(CC)C(=O)Cl,inactive,
